Bioassay records (PubChem)
An excerpt weighted towards active compounds, which were near 0.53% of everything screened.
IL-2 act: qHTS of IL-2 Activators | activation, % (series mostly up to about 46 µM) | AID 652025, 2013 | IL-2 activation reporter assay, cell-based qHTS; stimulated with anti-CD3/CD4/CD28 beads; in transgenic mouse T cells | 360,000 compounds, 0.065% hits; in the data active = activation above about 50%; inconclusive = mostly about 30% to 49%; note: 0% is about no effect
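EGFP and DsRed fluorescence is measured by plate cytometry in unstimulated transgenic mouse T cells exposed to compound for 60 minutes, then stimulated 18 hours at 37 degrees C with anti-CD3/anti-CD4 beads plus anti-CD28.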
Vif-APOBEC3F blk: qHTS for Inhibitors of Vif-A3F Interactions: qHTS; HeLa A3F-eYFP + Vif (tagged APOBEC3F with the HIV-1 protein that degrades it), YFP fluorescence increase; AID 602313, 2012; 390,000 compounds, 0.2% hits; Potency, µM (titrated, usually from 46.1 µM), inactives show at the top dose activity, negative = active; note: potency is the fitted concentration of half-maximal effect; % of control where 0% means no effect; nearly all actives have a fitted effect of over 65% in size
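HeLa cells stably expressing A3F-eYFP plus Vif, plated and incubated overnight at 37 deg C, then exposed to compounds overnight at 37 deg C. Blocked degradation read as raised yellow fluorescence (Ex 488/Em 500-530).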
Vif-A3G inh: qHTS for Inhibitors of Vif-A3G Interactions: qHTS. HeLa A3G-eYFP + Vif (tagged APOBEC3G with the HIV-1 protein that degrades it), YFP fluorescence, overnight. Potency, µM (top dose mostly 46.1 µM), inactives show top-dose activity, negative = active, hits mostly inhibitors. AID 602310, 2012. 410,000 compounds, 0.076% hits. DNA dC->dU-editing enzyme APOBEC-3G (Homo sapiens), Q9HC16; note: potency is the fitted concentration of half-maximal effect; % is set by controls: 0 for no effect and ±100 for the full control effect; nearly all actives have a fitted effect of over 60% in size
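Read-out is eYFP fluorescence (Ex 488/Em 500-530) from Vif-expressing HeLa A3G-eYFP cells; more signal means A3G escaped Vif-mediated degradation. Cells plated overnight, compound pinned in, incubated overnight at 37 deg C.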
PKM2 activator: qHTS Assay for Activators of Human Muscle isoform 2 Pyruvate Kinase; Potency, µM (top dose mostly 57.5 µM), without a hit: at the top dose activation, most hits filed as activators; AID 1631, 2009; 260,000 compounds, 0.34% hits; Pyruvate kinase PKM (Homo sapiens), P14618; purified PKM2, Kinase-Glo ATP luminescence, activation; response scale: 0% is enzyme alone, no compound; note: potency is the fitted concentration of half-maximal effect; % is set by controls: 0 for no effect and ±100 for the full control effect; nearly all actives have a fitted effect of over 55% in size
Target sequence (P14618 whole entry, looked up, canonical isoform): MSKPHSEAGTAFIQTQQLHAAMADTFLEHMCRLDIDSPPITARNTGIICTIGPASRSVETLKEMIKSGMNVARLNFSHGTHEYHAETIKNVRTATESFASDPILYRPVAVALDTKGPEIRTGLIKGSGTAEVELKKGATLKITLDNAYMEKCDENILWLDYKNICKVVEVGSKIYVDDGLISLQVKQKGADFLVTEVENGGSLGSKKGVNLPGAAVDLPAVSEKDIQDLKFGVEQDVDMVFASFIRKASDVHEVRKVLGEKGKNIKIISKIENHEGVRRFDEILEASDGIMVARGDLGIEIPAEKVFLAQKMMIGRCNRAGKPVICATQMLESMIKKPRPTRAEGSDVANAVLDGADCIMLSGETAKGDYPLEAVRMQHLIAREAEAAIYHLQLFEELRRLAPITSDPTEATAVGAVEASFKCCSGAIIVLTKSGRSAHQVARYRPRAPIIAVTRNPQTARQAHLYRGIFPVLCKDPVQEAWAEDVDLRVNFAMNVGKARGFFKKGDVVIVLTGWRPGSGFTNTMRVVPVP
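hPK-M2, >95% pure; 0.1 mM ADP / 0.5 mM PEP final; imidazole pH7.2 buffer w/ 7 mM MgCl2, 50 mM KCl; 1 h RT; Kinase-Glo lum. Intermediate enzyme activity for dual inhibitor/activator qHTS.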
The depositor's hits bear a star; ? = inconclusive; . = no result given. Unless noted, calls come from the whole dose curve; as a rule, active = well fitted curve in the direction sought with a large enough effect; inconclusive = small, poorly fitted or top-dose-only effect, or another doubt; inactive = no such curve, though single readings can be large; an effect the other way counts as inactive or inconclusive.

SMILES	IL-2 act	Vif-APOBEC3F blk	Vif-A3G inh	PKM2 activator
CCN(CC)c1ccc(NC2CC(=O)N(CCc3ccc(OC)cc3)C2=O)cc1 (stereo unspecified)	125.2*	?	-6.9%	28.8%
O=Cc1nccc2ccccc12	-5.9	-6.1%	0.5%	.
CCN(CC)C(=O)c1ccc2c(c1)N(Cc1c(F)cccc1Cl)C(=O)c1ccccc1S2	.	6.6%	0.4%	.
Cc1cc(-c2nnc(SCC(=O)Nc3ccccn3)o2)no1	0.2	?	-0.6%	16.1%
COc1cccc(NC(=O)CSC2=C(C#N)C(c3ccco3)C3=C(CCCC3=O)N2)c1 (stereo unspecified)	-1.3	-14.7%	?	0.794µM*
CCOC(=O)c1c(-c2ccco2)csc1NC(=O)CSc1nnc(N)s1	-2.0	1.5%	-6.5%	12.6µM*
C=CCNC(=S)N/N=C(\C)c1cccc(OC)c1	-4.5	?	1.3%	-0.2%
Cc1[nH]c2ccccc2c1/C=C/c1cc[n+](C)cc1	192.4*	?	3.16µM*	-1.4%
COc1ccccc1NC(=O)CSc1oc(-c2ccccc2)nc1S(=O)(=O)c1ccccc1	.	0.7%	-5.8%	.
Clc1ccccc1CONc1ncnc2nonc12	-0.6	-2.2%	-0.2%	15.8µM*
Oc1cccc(Nc2nc(O)c(/C=C3\C=Nc4ccccc43)s2)c1	-2.8	11.2µM*	4.47µM*	9.4%
CN1/C(=C/c2cccc[n+]2C)Sc2ccccc21	-1.7	?	?	.
Cc1cc(NC(=O)/C(C#N)=C/c2ccc(-c3ccc(SC(F)F)cc3)o2)n(-c2ccccc2)n1	100.4*	?	?	-14.0%
CN(Cc1ccc(C(F)(F)F)cc1)C(=O)[C@H]1O[C@@H](n2ccc(=O)[nH]c2=O)[C@H](O)[C@@H]1O	1.3	.	0.9%	.
O=S(=O)(Nc1ccc(S(=O)(=O)Nc2ccccc2)cc1)c1ccccc1	0.8	-1.6%	1.8%	?
CCOC(=O)C1=C(O)c2ccccc2C(=O)/C1=C\c1ccc(CC)cc1	-1.1	22.4µM*	?	?
O=C(NC1CC1)C1=C[C@H](c2csc3ccccc23)C[C@H](OCCCCO)O1	-0.4	-15.7%	-5.6%	6.9%
CN(C)C(=O)COC(=O)c1ccccc1OCC(=O)Nc1ccc(Br)cc1	.	.	2.6%	.
Cc1cccc(N(C)S(=O)(=O)c2cc3c(cc2C)n(C)c(=O)c(=O)n3C)c1	3.0	1.9%	0.6%	10µM*
CC(=O)Nc1ccc(S(=O)(=O)N2CCN=C2SCc2ccc(C)cc2)cc1	-0.2	0.9%	-7.6%	-1.5%
CCC(=O)NC(c1ccc(C)cc1)c1cc([N+](=O)[O-])c2cccnc2c1O (stereo unspecified)	147.2*	-6.2%	-7.1%	17.4%
Cc1ccc(CNC(=O)c2cccc3c2C(=O)c2ccc(N4CCCCC4)cc2S3(=O)=O)cc1	?	22.4µM*	?	.
CC(=O)Nc1sc(C)c(C)c1C(=O)OCC(=O)Nc1ccccc1	0.3	11.2µM*	?	.
Cc1ccc(S(=O)(=O)N2CCN(C(=O)CCn3nc(C)c(C)c3C)CC2)cc1	6.6	-24.4%	-0.1%	14.1µM*
COc1ccc2c(c1)c1nc3ccccc3nc1n2CCCN1C(=O)c2ccccc2C1=O	0.7	?	-4.1%	5.5%
SMILES	IL-2 act	Vif-APOBEC3F blk	Vif-A3G inh	PKM2 activator
C(=C\c1ccc2ccccc2n1)/c1ccc2ccccc2n1	.	.	-9.6%	.
O=S(=O)(c1cccc(Cl)c1)c1nnn2c1nc(NC1CCCCCC1)c1sccc12	.	-6.3%	5.0%	.
C=CCn1c(SCC(=O)N2CCOCC2)nc2scc(-c3ccco3)c2c1=O	0.7	-15.3%	-0.6%	14.1µM*
CC(NC(=O)/C(C#N)=C/c1ccc([N+](=O)[O-])o1)c1ccccc1 (stereo unspecified)	4.0	11.2µM*	22.4µM*	?
CCOc1ccc(CC(=O)Nc2c(C(=O)c3ccccc3)oc3ccc(OC)cc23)cc1OCC	.	-2.1%	-4.1%	.
Cc1cc2oc(=O)sc2cc1NS(=O)(=O)c1cccc2cccnc12	-4.9	-1.4%	0.1%	31.6µM*
CCc1ccccc1NS(=O)(=O)c1cc2c(cc1C)n(C)c(=O)c(=O)n2C	-1.8	0.2%	0.7%	3.98µM*
O=C(Cc1ccc2c(c1)OCCO2)N1CCN(S(=O)(=O)c2ccccc2C(F)(F)F)CC1	-4.5	6.1%	-3.9%	?
COc1cc(/C=c2\sc3nc(=O)c(-c4ccccc4)nn3c2=O)ccc1OCCC(C)C	100.1*	-2.1%	-0.6%	1.3%
CC1=C(C(=O)N(C)C)CC(CC(=O)NC2CCCC2)C(=O)N1CCC1=CCCCC1 (stereo unspecified)	0.3	-3.7%	0.5%	.
CC(=O)Nc1ccc(S(=O)(=O)N2CCN=C2SCc2cccnc2)cc1	6.6	-1.7%	-0.5%	15.8µM*
CCN(Cc1ccccc1)c1ccc(/C=C(\C#N)c2ccccn2)cc1	1.4	22.4µM*	-12.0%	5.6%
C(=Cc1c[nH]c2ccccc12)c1nccc2ccccc12	-0.6	8.91µM*	?	.
Cc1ccc(C(=O)C2C(=O)c3ccccc3C2=O)cc1	-1.5	-17.6%	-20.1%	-3.6%
C/C(CCc1ccc2c(c1)OCO2)=N\NC(=S)NC(C)C	-4.9	12.6µM*	0.5%	0.3%
Cc1ccc(S(=O)(=O)c2nc(-c3cccs3)oc2SCC(=O)Nc2cc(C)cc(C)c2)cc1	.	-16.2%	-17.2%	.
Cc1cc(=O)oc2cc(OCC(=O)Nc3nnc(C(C)C)s3)ccc12	59.6*	1.5%	0.8%	-11.6%
CC1CCN(c2ccc3c(c2)S(=O)(=O)c2cccc(C(=O)NC[C@@H]4CCCO4)c2C3=O)CC1	0.6	-14.8%	-29.1%	.
CCOC(=O)c1c(-c2ccc(C)o2)csc1NC(=O)CN1CCC(C(N)=O)CC1	8.2	-8.8%	-17.8%	20µM*
CCOc1ncccc1C(=O)NCCN1C(=O)S/C(=C/c2cccs2)C1=O	-0.5	-1.6%	-14.4%	15.8µM*
CCn1cc(/C=C/c2cc[n+](C)cc2)c2ccccc21	112.9*	-521.3%	2.51µM*	.
Cc1cc(Br)ccc1NC(=O)COc1cc(=O)n(C)c2ccccc12	.	6.2%	1.8%	.
CC(C)COc1ccc(C(=O)N/C(=C/c2cccc([N+](=O)[O-])c2)C(=O)O)cc1	-0.9	-9.4%	10µM*	1.3%
COC(=O)c1c(NC(=O)CC2Nc3cc(C)c(C)cc3NC2=O)sc(C)c1C (stereo unspecified)	61.7*	-0.3%	-0.1%	10.8%
COc1ccc(S(=O)(=O)N2CCN(C(=O)COc3ccccc3)CC2)cc1	-0.5	-1.7%	-1.7%	14.1µM*
CCOC(=O)C1C(=O)C=C(/C=C/c2ccc(N(C)C)cc2)CC1c1ccccc1 (stereo unspecified)	26.5	2.82µM*	?	-7.2%
COc1cc(OC)c(OC)cc1/C=C1/Cc2ccccc2C1=O	126.2*	?	-9.3%	.
CC(OC(=O)/C(C#N)=C/c1ccc(N(C)C)cc1)C(=O)N(C)Cc1ccccc1 (stereo unspecified)	-4.5	22.4µM*	?	3.6%
O=C(c1ccc(Cn2cc(Br)cn2)cc1)N1CCN(c2ccccc2)CC1	-1.1	-8.9%	?	4.47µM*
CC(C)COc1ccc(C(=O)N/C(=C\c2cccc([N+](=O)[O-])c2)C(=O)O)cc1	-1.2	-1.7%	0.0%	-8.5%
